# The full data set covers some 8,800 targets. This sample favours those with a hit. About 0.5% of all pairs of compound and target were hits. Unmarked numbers belong to inactive results.
# Tests used:
# Test in all cases: log2 fold change, soluble protein after heating vs DMSO (PISA); higher = thermal stabilisation; K562 lysate, 10 uM; active = over 0.2 and 3.5 SD of the protein, either way, in both replicates (recomputed)
# alvocidib = compound: CN1CC[C@H](c2c(O)cc(O)c3c(=O)cc(-c4ccccc4Cl)oc23)[C@H](O)C1 [alvocidib]
# How it was run: (§1)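 K562 pellets were dounce-homogenised in PBS pH 7.4 containing 1 mM MgCl2, and the crude extract, at 1 mg/mL protein, was exposed to 10 μM compound for 30 min. Aliquots were heated for 3 min across 48°C-58°C, pooled, brought to 0.5% NP-40 at 4°C and spun at 21,000xg for 90 min, with the supernatant taken as soluble protein. TMTpro 16plex LC-MS/MS with equalised channel sums quantified that protein. Values are log-two fold changes in thermal stability relative to solvent controls, taken from duplicates.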
# Tubastatin A = compound: CN1CCc2c(c3ccccc3n2Cc2ccc(C(=O)NO)cc2)C1 [Tubastatin A]
# How it was run: as §1
# [1] = compound: CNC(=O)C1=CC=CC=C1NC2=NC(=NC=C2Cl)NC3=C(C=C(C=C3)N4CCOCC4)OC
# How it was run: as §1
# defactinib = compound: CNC(=O)c1ccc(Nc2ncc(C(F)(F)F)c(NCc3nccnc3N(C)S(C)(=O)=O)n2)cc1 [defactinib]
# How it was run: as §1
# [2] = compound: CNc1nc(-c2ccc3c(N)n[nH]c3c2)cc(N2C[C@@H](C(=O)NC3CCCCC3)CC[C@H]2C)n1
# How it was run: as §1
# encorafenib = compound: COC(=O)N[C@@H](C)CNc1nccc(-c2cn(C(C)C)nc2-c2cc(Cl)cc(NS(C)(=O)=O)c2F)n1 [encorafenib]
# How it was run: as §1
# [3] = compound: COC(=O)[C@H](CCSC)NC(=O)C1=C(C=C(C=C1)NC[C@H](CS)N)C2=CC=CC=C2
# How it was run: as §1
# alisertib = compound: COc1cc(Nc2ncc3c(n2)-c2ccc(Cl)cc2C(c2c(F)cccc2OC)=NC3)ccc1C(=O)O [alisertib]
# How it was run: as §1
# [4] = compound: COc1cc2nc(-c3cc(F)ccc3O)nc(N[C@@H]3CNC[C@H]3C(C)(C)O)c2cc1OC
# How it was run: as §1
# gefitinib = compound: COc1cc2ncnc(Nc3ccc(F)c(Cl)c3)c2cc1OCCCN1CCOCC1 [gefitinib]
# How it was run: as §1
# Sequence of UniProt Q9UDX5 (Q9UDX5 whole entry, looked up): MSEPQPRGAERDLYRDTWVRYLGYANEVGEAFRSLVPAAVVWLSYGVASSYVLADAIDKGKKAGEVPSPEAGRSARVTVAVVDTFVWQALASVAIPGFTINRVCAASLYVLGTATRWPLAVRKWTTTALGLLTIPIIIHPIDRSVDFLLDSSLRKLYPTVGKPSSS
# Sequence of UniProt Q86W56 (Q86W56 whole entry, looked up): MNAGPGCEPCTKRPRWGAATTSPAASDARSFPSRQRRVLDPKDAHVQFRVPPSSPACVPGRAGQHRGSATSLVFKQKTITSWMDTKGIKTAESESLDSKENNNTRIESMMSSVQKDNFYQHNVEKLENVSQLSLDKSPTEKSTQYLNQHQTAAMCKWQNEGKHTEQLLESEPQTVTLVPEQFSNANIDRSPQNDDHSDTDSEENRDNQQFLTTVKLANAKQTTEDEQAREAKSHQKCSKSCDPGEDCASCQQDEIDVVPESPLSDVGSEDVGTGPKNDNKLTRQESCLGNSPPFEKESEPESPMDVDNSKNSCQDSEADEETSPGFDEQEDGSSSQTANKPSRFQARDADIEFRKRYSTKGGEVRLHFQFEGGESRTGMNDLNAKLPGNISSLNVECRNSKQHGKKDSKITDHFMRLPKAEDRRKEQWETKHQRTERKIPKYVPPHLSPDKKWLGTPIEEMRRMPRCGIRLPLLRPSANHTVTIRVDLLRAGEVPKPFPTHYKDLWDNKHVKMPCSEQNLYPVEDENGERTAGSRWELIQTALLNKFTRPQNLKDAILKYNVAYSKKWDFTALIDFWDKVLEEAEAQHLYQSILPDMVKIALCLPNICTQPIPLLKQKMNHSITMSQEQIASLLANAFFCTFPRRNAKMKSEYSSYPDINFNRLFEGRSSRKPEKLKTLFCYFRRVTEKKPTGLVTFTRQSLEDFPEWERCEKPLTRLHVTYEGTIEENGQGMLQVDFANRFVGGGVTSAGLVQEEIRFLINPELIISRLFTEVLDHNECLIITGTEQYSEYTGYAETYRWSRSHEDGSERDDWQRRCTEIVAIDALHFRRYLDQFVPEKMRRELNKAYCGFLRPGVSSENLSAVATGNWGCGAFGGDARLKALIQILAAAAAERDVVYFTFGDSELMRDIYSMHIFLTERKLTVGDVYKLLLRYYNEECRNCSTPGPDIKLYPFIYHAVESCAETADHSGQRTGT
# Sequence of UniProt Q96IV0 (Q96IV0 whole entry, looked up): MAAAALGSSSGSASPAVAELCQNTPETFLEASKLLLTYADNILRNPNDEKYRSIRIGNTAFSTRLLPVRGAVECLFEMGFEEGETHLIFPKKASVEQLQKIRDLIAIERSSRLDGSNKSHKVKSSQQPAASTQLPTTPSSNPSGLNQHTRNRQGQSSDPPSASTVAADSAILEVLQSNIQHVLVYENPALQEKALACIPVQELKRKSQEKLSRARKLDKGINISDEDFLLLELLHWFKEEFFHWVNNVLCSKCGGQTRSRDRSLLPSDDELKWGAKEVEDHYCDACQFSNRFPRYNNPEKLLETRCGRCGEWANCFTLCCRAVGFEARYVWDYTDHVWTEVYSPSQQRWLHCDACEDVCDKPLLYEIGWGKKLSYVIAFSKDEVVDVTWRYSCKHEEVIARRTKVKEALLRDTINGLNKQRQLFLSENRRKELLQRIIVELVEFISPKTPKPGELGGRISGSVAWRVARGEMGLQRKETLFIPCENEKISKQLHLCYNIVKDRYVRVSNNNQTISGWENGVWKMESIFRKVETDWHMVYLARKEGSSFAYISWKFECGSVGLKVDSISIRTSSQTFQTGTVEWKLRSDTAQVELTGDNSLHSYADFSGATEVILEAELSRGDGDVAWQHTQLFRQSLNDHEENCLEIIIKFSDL
# Sequence of UniProt Q15653 (Q15653 whole entry, looked up): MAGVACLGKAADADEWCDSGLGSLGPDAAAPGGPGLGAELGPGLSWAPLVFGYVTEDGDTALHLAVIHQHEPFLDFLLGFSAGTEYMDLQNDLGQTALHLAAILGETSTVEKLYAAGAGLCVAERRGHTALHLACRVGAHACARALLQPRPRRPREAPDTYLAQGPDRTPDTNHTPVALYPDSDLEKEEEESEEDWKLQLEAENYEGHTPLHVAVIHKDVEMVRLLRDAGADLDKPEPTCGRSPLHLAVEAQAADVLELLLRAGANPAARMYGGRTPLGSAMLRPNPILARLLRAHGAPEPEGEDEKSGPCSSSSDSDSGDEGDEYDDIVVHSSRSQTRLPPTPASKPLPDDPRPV
# Sequence of UniProt Q6GQQ9 (Q6GQQ9 whole entry, looked up): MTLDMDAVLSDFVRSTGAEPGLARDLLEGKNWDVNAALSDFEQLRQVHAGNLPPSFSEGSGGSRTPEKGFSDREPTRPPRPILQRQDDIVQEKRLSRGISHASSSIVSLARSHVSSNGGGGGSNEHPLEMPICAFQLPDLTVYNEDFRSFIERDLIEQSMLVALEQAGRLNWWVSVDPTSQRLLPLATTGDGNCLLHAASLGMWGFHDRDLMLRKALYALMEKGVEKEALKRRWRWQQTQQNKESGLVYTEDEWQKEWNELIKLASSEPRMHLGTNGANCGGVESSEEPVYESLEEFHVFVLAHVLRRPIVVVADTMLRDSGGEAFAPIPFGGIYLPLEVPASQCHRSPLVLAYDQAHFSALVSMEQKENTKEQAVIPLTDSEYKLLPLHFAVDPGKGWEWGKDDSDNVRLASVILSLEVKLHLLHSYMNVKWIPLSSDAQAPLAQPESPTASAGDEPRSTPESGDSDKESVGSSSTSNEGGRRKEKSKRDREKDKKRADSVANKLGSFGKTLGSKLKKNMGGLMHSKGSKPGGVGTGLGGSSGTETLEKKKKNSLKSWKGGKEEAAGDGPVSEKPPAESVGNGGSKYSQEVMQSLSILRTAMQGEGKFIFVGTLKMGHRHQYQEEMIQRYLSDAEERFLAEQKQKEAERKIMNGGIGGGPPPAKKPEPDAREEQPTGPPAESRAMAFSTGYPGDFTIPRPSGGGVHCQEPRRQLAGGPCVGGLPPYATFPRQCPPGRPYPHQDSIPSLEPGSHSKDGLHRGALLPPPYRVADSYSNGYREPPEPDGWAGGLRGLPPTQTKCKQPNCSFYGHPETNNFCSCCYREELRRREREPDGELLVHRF
# Sequence of UniProt P52179 (P52179 whole entry, looked up): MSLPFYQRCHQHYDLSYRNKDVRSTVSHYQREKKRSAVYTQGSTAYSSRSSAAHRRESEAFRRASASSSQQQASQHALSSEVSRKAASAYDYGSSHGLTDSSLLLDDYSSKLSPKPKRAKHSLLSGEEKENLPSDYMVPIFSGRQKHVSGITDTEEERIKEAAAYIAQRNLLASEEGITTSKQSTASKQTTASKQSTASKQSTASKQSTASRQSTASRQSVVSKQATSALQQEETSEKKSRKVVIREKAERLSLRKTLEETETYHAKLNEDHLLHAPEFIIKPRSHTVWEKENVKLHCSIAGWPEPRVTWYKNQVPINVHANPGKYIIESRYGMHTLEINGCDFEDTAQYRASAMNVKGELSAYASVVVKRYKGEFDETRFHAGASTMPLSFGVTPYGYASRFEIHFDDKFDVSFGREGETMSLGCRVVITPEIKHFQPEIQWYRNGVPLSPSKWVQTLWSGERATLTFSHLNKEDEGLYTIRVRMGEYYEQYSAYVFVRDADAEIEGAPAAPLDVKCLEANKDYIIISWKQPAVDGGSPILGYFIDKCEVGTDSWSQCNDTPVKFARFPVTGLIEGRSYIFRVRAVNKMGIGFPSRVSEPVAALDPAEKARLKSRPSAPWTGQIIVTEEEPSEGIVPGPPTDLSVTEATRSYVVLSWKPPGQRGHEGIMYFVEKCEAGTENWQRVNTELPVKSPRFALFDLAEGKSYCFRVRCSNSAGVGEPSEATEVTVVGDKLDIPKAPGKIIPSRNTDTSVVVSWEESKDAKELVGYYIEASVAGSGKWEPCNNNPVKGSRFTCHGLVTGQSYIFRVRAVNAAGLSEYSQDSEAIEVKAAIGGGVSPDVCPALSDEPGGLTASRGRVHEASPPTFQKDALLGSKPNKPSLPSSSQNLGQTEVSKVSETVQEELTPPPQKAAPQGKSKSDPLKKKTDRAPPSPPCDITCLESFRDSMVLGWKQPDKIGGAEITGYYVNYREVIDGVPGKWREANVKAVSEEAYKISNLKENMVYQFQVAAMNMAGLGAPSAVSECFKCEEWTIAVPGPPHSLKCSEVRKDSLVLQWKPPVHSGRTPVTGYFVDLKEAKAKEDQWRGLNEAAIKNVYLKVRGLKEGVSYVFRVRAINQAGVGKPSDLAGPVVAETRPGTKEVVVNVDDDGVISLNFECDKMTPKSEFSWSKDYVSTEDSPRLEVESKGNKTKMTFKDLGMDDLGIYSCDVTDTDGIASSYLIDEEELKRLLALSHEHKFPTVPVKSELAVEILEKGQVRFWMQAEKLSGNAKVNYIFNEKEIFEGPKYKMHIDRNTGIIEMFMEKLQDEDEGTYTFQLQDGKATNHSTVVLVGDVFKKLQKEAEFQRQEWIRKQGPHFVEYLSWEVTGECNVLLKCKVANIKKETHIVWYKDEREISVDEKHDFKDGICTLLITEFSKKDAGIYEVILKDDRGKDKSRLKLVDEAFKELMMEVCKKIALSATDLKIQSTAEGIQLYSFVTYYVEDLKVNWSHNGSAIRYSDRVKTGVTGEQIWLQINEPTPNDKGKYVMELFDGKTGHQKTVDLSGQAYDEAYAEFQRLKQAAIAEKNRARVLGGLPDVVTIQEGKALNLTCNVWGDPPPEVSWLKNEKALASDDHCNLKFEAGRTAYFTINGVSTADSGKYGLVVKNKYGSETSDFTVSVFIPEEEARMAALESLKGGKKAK
# Sequence of UniProt Q9Y530 (Q9Y530 whole entry, looked up): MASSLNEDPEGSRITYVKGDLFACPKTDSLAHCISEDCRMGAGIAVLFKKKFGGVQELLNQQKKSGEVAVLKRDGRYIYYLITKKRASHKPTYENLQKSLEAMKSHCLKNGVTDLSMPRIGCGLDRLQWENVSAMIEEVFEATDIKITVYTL
Target,log2 fold change (alvocidib),log2 fold change (Tubastatin A),log2 fold change [1],log2 fold change (defactinib),log2 fold change [2],log2 fold change (encorafenib),log2 fold change [3],log2 fold change (alisertib),log2 fold change [4],log2 fold change (gefitinib)
NUSAP1 (UniProt Q9BXS6),-0.17,0.029,-0.02,0.027,0.07,0.012,-0.028,0.01,-0.002,-0.012
NGLY1 (UniProt Q96IV0),-0.041,-0.089,-0.013,0.022,0,-0.009,0.111,0.002,0.001,-0.044
NIFK (UniProt Q9BYG3),0.009,-0.023,-0.023,0,0.095,0.039,-0.003,-0.073,-0.014,0.01
NFATC1 (UniProt O95644),-0.024,-0.138,0.124,-0.012,-0.031,-0.071,0.048,-0.025,0.001,0.027
NUP160 (UniProt Q12769),0.029,-0.143,0.045,0.004,-0.03,0.059,-0.195,0.015,0.004,0.031
NSL1 (UniProt Q96IY1),-0.026,-0.084,0.016,0.034,-0.004,-0.055,0.094,0.019,-0.014,-0.004
NCAPD2 (UniProt Q15021),0.007,-0.119,0.013,0.002,-0.018,0.013,0.076,0.004,-0.005,-0.016
NOSTRIN (UniProt Q8IVI9),-0.009,-0.35 (active),0.027,0.07,0.061,-0.112,0.11,-0.019,0,0.004
MYO1C (UniProt O00159),0.029,-0.114,-0.057,0.052,-0.045,0.076,0.049,0.008,0.01,-0.02
NSA2 (UniProt O95478),-0.291,-0.181,-0.017,0.058,0.066,-0.184,-0.086,-0.14,-0.012,0.056
MRPL51 (UniProt Q4U2R6),-0.039,-0.018,0.016,0.198,-0.002,0.088,-0.208,-0.005,-0.005,-0.044
PARG (UniProt Q86W56),0.03,-0.055,0.029,0.041,-0.016,0.027,0.042,0,0.01,0.046
PAN2 isoform 2 (UniProt Q504Q3),-0.023,-0.025,-0.018,-0.099,-0.046,0.08,-0.041,0,-0.043,-0.044
OARD1 (UniProt Q9Y530),-0.003,-0.097,0,0.037,-0.11,0.011,0.018,0.011,0.028,-0.014
NEK7 (UniProt Q8TDX7),-0.055,-0.113,0.552 (active),0.007,-0.013,0,0.003,0.038,0.057,-0.049
NADK2 (UniProt Q4G0N4),-0.025,0.106,-0.036,0,0.04,-0.052,0.3 (active),-0.022,-0.004,-0.009
MTMR6 (UniProt Q9Y217),-0.034,-0.019,0,-0.042,-0.047,0.028,-0.092,0.022,0.004,-0.053
PARP14 (UniProt Q460N5),0.009,-0.238,-0.15,-0.007,-0.09,0.021,0.082,-0.127,0,-0.014
OAT (UniProt P04181),-0.023,-0.016,-0.03,-0.016,-0.023,-0.022,0.091,0.036,0.006,0.008
NFKBIB (UniProt Q15653),-0.146,-0.077,0.053,-0.007,-0.006,0.006,0.06,0,-0.031,0.064
PAK4 (UniProt O96013),-0.019,-0.038,0.27,0.441,-0.021,-0.173,-0.057,0.002,0.241,-0.027
NFATC2 (UniProt Q13469),-0.12,-0.118,0.021,-0.028,0.06,0.004,0.1,-0.047,-0.007,-0.025
OTUD7B (UniProt Q6GQQ9),-0.052,-0.099,0.005,0.022,-0.011,0.042,0.049,-0.006,-0.031,0.062
NUMB (UniProt P49757),-0.021,-0.125,-0.028,-0.02,0.026,0.094,0.013,-0.031,-0.007,0.052
MYOM1 (UniProt P52179),0.039,-0.033,-0.092,0.194,0.139,0.065,-0.011,0.215,-0.06,0.026
MTCH2 (UniProt Q9Y6C9),-0.032,-0.046,0.043,-0.003,0.047,-0.01,0.043,0.013,-0.062,-0.007
PARD3 (UniProt Q8TEW0),-0.035,-0.087,-0.021,0.144,-0.031,0.007,0.061,-0.013,0.438 (active),0.04
MTFP1 (UniProt Q9UDX5),-0.087,-0.006,0.053,0.145,0.007,-0.037,0.102,-0.032,0.003,-0.011
NUP93 (UniProt Q8N1F7),-0.006,-0.085,-0.013,0.023,-0.097,0.029,0.027,0.01,-0.007,0.014
NFIC (UniProt P08651),-0.103,-0.104,0.078,-0.153,-0.048,0.121,-0.025,0,-0.025,0.117
